Experimental findings from PubChem BioAssay are described below.

Experiment [1] relates to Wnt5a (protein binding on small-molecule microarray). The experiment in a line: Wnt5a binders on small-molecule microarray, primary screen, biophysical, 635/667 nm fluorescence (AID 1142).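 Also: fluorescence read at 667 nm with signal to noise per printed feature.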 Particulars: 635 nm fluorescence, higher = more signal.
A short description of experiment [2]: cell viability in Huh7 cells, primary screen, cytotoxicity control for HCV replication inhibitor project, CellTiter-Glo luminescence, basal, 48 h (AID 1143).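 Also: Huh7 hepatoma cells carrying a hepatitis C replication reporter with no stimulus; test concentration not given here.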 The settings on record: Huh7 HCV replicon, higher = more signal, called active from +8 up or from −8 down.
Experiment [3] can be described thus: P. aeruginosa biofilm formation inhibitors, primary screen, PAO1 strain, BacTiter-Glo luminescence, LB-PBS (AID 1144). Particulars: 12 h, higher = more signal.
A short description of experiment [4]: CREB reporter modulators without forskolin, primary screen, cell-based, PC12, CRE-LacZ reporter, unstimulated (AID 1145). Particulars: no forskolin, luminescence, 4.5 h, higher = more signal, called active from +8 up or from −8 down.
Experiment [5] is described as follows: CREB reporter modulators under forskolin, primary screen, cell-based, PC12, CRE-LacZ reporter, forskolin-stimulated (AID 1146).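 Also: PC12 cells with 6xCRE LacZ reporter stimulated by forskolin 10 µM; beta-galactosidase reporter signal reflecting CREB driven transcription.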 The settings on record: luminescence, 4.5 h, higher = more signal, called active from +8 up or from −8 down.
The target of experiment [6] is Streptavidin (Streptomyces avidinii) (UniProt P22629). Briefly: streptavidin binders on small-molecule microarray, primary screen, artefact control for SMM compound annotation, biophysical, 635/667 nm fluorescence (AID 1147).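 Also: signal reflects streptavidin binding to arrayed compounds as a control protein.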 Particulars: streptavidin binding, higher = more signal.
A short description of experiment [7]: small-molecule binders of probe aInhba, primary screen, biochemical, small-molecule microarray, 635/667 nm fluorescence (AID 1148).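 Also: score merges 667nm spot fluorescence with signal-to-noise for antibody binding to printed compounds.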 The settings on record: higher = more signal.
Experiment [8] concerns the target Torsin-1A (Homo sapiens) (UniProt O14656). The experiment in a line: torsin A binders from cell lysate, primary screen, small-molecule microarray, wild-type, 635/667 nm (AID 1149). The settings on record: COS7 hTOR1A-WT lysate, 635 nm fluorescence, higher = more signal.
The target is the same in experiment [9]. Briefly: small-molecule binders of mutant TOR1A in lysate, primary screen, cell lysate, small-molecule microarray, COS7 lysate, 635/667 nm fluorescence (AID 1150).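 Also: score pools 667 nm emission and signal to noise measuring lysate protein binding.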 Particulars: COS7 hTOR1A mutant lysate, 635 nm fluorescence, higher = more signal.
The test system of experiment [10] is Sonic hedgehog protein (Shh). The experiment in a line: small-molecule binders of Shh protein, primary screen, biochemical, small-molecule microarray, 635/667 nm fluorescence (AID 1151).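 Also: Shh protein binding to compounds spotted on small-molecule microarray slides; score combines spot fluorescence intensity with signal-to-noise across triplicate slides.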 Particulars: small-molecule microarray binding, 635 nm fluorescence; higher = more signal.
Experiment [11] can be described thus: E. coli DRC41 culture turbidity changes, primary screen, E. coli filamentation inducer project, strain DRC41, OD650, 48 h (AID 1152).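 Also: E. coli MC1000 strain DRC41 lacking acrAB efflux pump and sulA.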 The settings on record: E. coli DRC41 (acrAB sulA), higher = more signal, called active from +8 up or from −8 down.
Experiment [12] is described as follows: small-molecule binders of probe aLefty1, primary screen, biochemical, small-molecule microarray, 635/667 nm fluorescence (AID 1153).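 Also: score merges spot fluorescence with signal-to-noise ratio from the scanned slide images.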 The settings on record: higher = more signal.
A short description of experiment [13]: PSAC antagonists in infected red cells, primary screen, cell-based, P. falciparum Indochina, OD700, 1 h (AID 1154). Particulars: P. falciparum Indochina infected RBC osmotic lysis, higher = more signal, called active from +8 up or from −8 down.
Experiment [14] is described as follows: PSAC antagonists in infected red cells, primary screen, cell-based, P. falciparum Indochina, OD700, 2 h (AID 1155).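 Also: lysis reports solute entry through the parasite surface anion channel PSAC; channel blockers reduce lysis of infected cells.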 The settings on record: P. falciparum Indochina infected erythrocytes, osmotic lysis OD700; higher = more signal, called active from +8 up or from −8 down.
Experiment [15] in a line: osmotic lysis modulators in infected erythrocytes, primary screen, PSAC antagonist project, cell-based, P. falciparum Indochina, OD700, 3 h (AID 1156). Particulars: higher = more signal, called active from +8 up or from −8 down.
Experiment [16] in a line: PSAC antagonists in infected red cells, primary screen, cell-based, P. falciparum Indochina, OD700, 18 h (AID 1157). The settings on record: P. falciparum Indochina infected erythrocytes, osmotic lysis OD700, 18 h; higher = more signal, called active from +8 up or from −8 down.
A short description of experiment [17]: modulators of S6 phosphorylation in cells, primary screen, cell-based, A549, cytoblot, luminescence, serum-stimulated (AID 1158).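 Also: serum-stimulated A549 lung adenocarcinoma cells; signal is phosphorylated S6 detected by cytoblot immunostaining with HRP secondary.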 The settings on record: A549 phospho-S6 cytoblot, 5 h, higher = more signal.
The target in experiment [18] is NADPH oxidase 2 (Homo sapiens) (UniProt P04839). Briefly: NOX2-dependent H2O2 signal modulators, primary screen, NOX inhibitor project, cell-based, HEK293-NOX2, PMA-stimulated, Amplex Red fluorescence (AID 1159). Also: test concentration not given here. The settings on record: 45 min, higher = more signal, called active from +8 up or from −8 down.
Experiment [19] concerns the target NADPH oxidase 4 (Homo sapiens) (UniProt Q9NPH5). The experiment in a line: NOX4-dependent H2O2 signal modulators, primary screen, NOX inhibitor project, cell-based, HEK293-NOX4, tetracycline-induced, Amplex Red fluorescence (AID 1160). Particulars: 45 min, higher = more signal, called active from +8 up or from −8 down.
Experiment [20] deals with NADPH oxidase 5 (Homo sapiens) (UniProt Q96PH1). Briefly: NOX5-dependent H2O2 signal modulators, primary screen, NOX inhibitor project, cell-based, HEK293-NOX5, Amplex Red fluorescence (AID 1161). Particulars: HEK293-NOX5, ionomycin, 45 min, higher = more signal.

The source made the active and inactive calls. Unless noted, no rule for the calls is given here.

Sequence of Streptavidin (Streptomyces avidinii) (P22629 whole entry, looked up): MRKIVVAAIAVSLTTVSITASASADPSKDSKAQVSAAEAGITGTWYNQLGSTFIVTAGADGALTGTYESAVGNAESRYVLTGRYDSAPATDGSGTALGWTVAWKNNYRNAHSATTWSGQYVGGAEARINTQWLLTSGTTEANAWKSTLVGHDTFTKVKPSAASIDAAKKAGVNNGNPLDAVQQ
Sequence of NADPH oxidase 2 (Homo sapiens) (P04839 whole entry, looked up): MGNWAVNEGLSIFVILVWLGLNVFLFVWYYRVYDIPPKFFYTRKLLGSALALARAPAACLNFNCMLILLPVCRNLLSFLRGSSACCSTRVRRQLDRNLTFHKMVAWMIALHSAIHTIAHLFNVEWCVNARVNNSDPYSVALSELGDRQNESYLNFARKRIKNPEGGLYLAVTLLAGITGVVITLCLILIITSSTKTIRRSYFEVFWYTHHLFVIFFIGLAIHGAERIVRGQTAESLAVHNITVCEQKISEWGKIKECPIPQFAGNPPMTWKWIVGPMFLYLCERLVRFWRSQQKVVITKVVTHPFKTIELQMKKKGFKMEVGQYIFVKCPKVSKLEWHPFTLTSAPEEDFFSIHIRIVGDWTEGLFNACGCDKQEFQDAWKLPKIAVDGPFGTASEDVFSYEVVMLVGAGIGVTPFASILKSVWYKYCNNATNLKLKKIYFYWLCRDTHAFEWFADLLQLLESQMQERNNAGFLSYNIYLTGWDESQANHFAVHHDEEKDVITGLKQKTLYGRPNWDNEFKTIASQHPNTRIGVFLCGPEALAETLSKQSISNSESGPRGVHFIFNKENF
Sequence of NADPH oxidase 4 (Homo sapiens) (Q9NPH5 whole entry, looked up): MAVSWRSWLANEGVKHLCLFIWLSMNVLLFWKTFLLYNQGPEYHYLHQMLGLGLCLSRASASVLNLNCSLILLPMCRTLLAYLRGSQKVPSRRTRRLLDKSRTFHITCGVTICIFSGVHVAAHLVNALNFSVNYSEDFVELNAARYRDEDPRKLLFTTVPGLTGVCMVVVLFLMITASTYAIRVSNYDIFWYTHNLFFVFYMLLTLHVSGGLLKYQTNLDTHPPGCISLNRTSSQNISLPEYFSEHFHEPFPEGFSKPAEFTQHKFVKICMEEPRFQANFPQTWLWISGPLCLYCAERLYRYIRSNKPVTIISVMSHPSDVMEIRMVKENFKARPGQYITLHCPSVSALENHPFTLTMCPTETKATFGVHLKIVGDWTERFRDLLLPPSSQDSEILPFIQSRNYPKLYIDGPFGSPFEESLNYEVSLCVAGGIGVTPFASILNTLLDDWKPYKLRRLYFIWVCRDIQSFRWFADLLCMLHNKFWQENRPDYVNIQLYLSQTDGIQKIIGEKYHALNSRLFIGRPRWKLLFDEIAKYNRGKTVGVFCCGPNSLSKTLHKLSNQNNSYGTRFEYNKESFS
Sequence of Torsin-1A (Homo sapiens) (O14656 whole entry, looked up): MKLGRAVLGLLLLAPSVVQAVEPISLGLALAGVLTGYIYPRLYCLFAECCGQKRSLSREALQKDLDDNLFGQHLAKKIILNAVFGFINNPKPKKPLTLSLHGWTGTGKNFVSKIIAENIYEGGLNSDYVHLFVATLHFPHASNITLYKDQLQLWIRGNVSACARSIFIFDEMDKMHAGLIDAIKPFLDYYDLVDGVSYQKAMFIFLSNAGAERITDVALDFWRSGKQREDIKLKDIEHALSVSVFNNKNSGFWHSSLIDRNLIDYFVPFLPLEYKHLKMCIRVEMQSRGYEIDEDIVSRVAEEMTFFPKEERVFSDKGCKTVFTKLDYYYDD
Sequence of NADPH oxidase 5 (Homo sapiens) (Q96PH1 whole entry, looked up): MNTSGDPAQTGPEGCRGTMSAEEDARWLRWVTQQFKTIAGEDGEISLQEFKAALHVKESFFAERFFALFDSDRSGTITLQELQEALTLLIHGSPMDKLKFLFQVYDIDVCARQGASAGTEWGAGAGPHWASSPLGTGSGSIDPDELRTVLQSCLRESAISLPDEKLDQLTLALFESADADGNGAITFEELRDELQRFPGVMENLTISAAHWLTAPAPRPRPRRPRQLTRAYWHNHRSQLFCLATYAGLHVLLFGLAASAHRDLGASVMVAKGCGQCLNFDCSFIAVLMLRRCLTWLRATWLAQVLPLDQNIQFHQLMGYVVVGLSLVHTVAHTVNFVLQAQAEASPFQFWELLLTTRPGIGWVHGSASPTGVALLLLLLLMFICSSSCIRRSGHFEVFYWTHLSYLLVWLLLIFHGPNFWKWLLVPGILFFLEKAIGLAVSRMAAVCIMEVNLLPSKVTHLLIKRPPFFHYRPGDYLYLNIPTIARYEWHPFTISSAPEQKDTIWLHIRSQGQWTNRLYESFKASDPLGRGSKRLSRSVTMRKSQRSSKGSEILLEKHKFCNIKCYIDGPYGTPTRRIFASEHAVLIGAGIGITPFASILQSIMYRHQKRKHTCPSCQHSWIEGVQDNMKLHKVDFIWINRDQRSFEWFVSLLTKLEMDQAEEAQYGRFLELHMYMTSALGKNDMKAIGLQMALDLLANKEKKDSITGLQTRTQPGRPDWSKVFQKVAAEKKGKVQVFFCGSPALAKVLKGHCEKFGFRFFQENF

`C=C(COC)C(=O)CC[C@H](OC(C)=O)c1ccccc1OCCO`: the composite z-score in experiment [1] was 0.0375; in experiment [6], -0.955; in experiment [7] it was 0.858; in the experiment with Torsin-1A (Homo sapiens) [8] it was 2.34; with Torsin-1A (Homo sapiens) [9], 0.851; in experiment [10], 1.8. Moreover, the composite z-score in experiment [12] is -0.176. Further, the z-score in [2] was -4.1 (inactive); in experiment [3] it was -0.0151 (inactive); in [4] it was 6.35 (inactive); in experiment [5] it was 4.62 (inactive); in experiment [11], 0.618 (inactive); in experiment [13], 1.91 (inactive). The z-score is -0.291 (inactive) in experiment [14]; 0.537 (inactive) in [15]; -1.49 (inactive) in experiment [16]; 1.2 in experiment [17]; -1.57 (inactive) in [18]; 0.456 (inactive) in [19]. In addition, in [20], the z-score is -1.41.
With `C=CCOC(=O)[C@@H]1[C@H]2C(=O)O[C@H](c3ccccc3)[C@H](c3ccccc3)N2[C@H](c2ccc(OCCOC(=O)[C@@H]3C[C@@H]4C(=O)N[C@@H](CC(C)C)C(=O)N4[C@@H]3c3ccc(O)cc3)cc2)[C@@]12C(=O)Nc1ccc(I)cc12`, the composite z-score in experiment [1] came to 0.601; in [6] it was 0.834; in [7] it was 1.27; in the experiment with Torsin-1A (Homo sapiens) [8], 0.271; with Torsin-1A (Homo sapiens) [9] it was 0.506; in experiment [10], 2.2. The compound also displayed a composite z-score in experiment [12] of 1.58. Further, the z-score was -0.259 (inactive) in experiment [2]; -0.282 (inactive) in experiment [3]; -0.655 (inactive) in experiment [4]; -1.23 (inactive) in [5]; 0.928 (inactive) in experiment [11]; 1.5 (inactive) in experiment [13]. Also, the z-score in experiment [14] is 0.9 (inactive); in experiment [15], 4.25 (inactive); in experiment [16] it was 0.718 (inactive); in [17], 0.0764; in experiment [18], 0.485 (inactive); in experiment [19], 0.64 (inactive). Besides, the z-score in experiment [20] amounted to 0.839.
For `COc1ccc(CCNC(=O)[C@@]2(c3ccc([N+](=O)[O-])cc3)CC(=O)N(C3CCCCC3)[C@@H]2c2ccc(CO)cc2I)cc1`, the composite z-score in experiment [1] is 1.07; in experiment [6], -0.0827; in experiment [7], -0.0695; with Torsin-1A (Homo sapiens) [8], 0.628; with Torsin-1A (Homo sapiens) [9] it was 0.0294; in [10] it was 0.575. The compound further gave a composite z-score in experiment [12] of 0.0341. The z-score in experiment [2] is -4.72 (inactive); in experiment [3], 1.02 (inactive); in experiment [4], 0.441 (inactive); in [5], 0.0398 (inactive); in experiment [11], 0.423 (inactive); in experiment [13], 11.9 (active). For the same compound, the z-score was 1.78 (inactive) in experiment [14]; 3.17 (inactive) in experiment [15]; 1.04 (inactive) in experiment [16]; -0.189 in experiment [17]; 1.3 (inactive) in [18]; -1.04 (inactive) in experiment [19]. Moreover, in [20], the z-score was found to be 2.21.
On to `COCCCNC(=O)[C@]1(Cc2ccccc2CN=[N+]=[N-])N=C(c2ccc(OCCCO)cc2)O[C@@H]1c1ccccc1N=[N+]=[N-]`, for which the composite z-score was 0.693 in [1]; 0.437 in experiment [6]; 0.4 in experiment [7]; 0.637 with Torsin-1A (Homo sapiens) [8]; 0.557 with Torsin-1A (Homo sapiens) [9]; -0.448 in experiment [10]. The same compound gave a composite z-score in experiment [12] of 0.87. The z-score was -4.12 (inactive) in experiment [2]; 0.206 (inactive) in experiment [3]; 2 (inactive) in experiment [4]; -0.786 (inactive) in experiment [5]; 0.913 (inactive) in experiment [11]; 33.7 (active) in [13]. Moreover, the z-score in [14] was 31.2 (active); in experiment [15] it was 1.91 (inactive); in experiment [16], 8.54 (active); in experiment [17] it was 0.0038; in experiment [18], -0.713 (inactive); in [19], 1.06 (inactive). For the same compound, the z-score in [20] turned out to be 1.42.
